Data from PubChem BioAssay AID652044 (Broad Institute, 2013).
Results with a measured potency or affinity are listed apart. Calls of active or inactive are those of the source.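 How the source made its calls: active means cell-killing curve whose half-maximal dose falls at or below double the top accepted dose; inconclusive means flat fit with drops of 30 to 70%, or poor fit; inactive means the rest, including signal rises.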

test: NIH3T3 fibroblast cytotoxicity, dose response, cytotoxicity control for PglD inhibitor project, cell-based, CellTiter-Glo luminescence, dry powder (AID 652044); conditions: NIH3T3 viability, CellTiter-Glo ATP luminescence, 48 h; series mostly up to 26 µM

Row | Compound | outcome
1 | CO[C@@H]1CN(C)C(=O)c2ccc(NS(C)(=O)=O)cc2OC[C@@H](C)N(C(=O)C2CCOCC2)C[C@H]1C | inactive
2 | O=C(N[C@H]1C=C[C@@H](CC(=O)N2CCCCC2)O[C@H]1CO)c1ccc2c(c1)OCO2 | inactive
3 | O=C(C[C@@H]1C[C@@H]2c3cc(NC(=O)NC4CCCCC4)ccc3O[C@@H]2[C@@H](CO)O1)NCc1cccnc1 | inactive
4 | COCC#Cc1cnc2c(c1)C(=O)N([C@@H](C)CO)C[C@H](C)[C@@H](CN(C)C(=O)C1CCC1)O2 | inactive
5 | CC=Cc1ccc2n(c1=O)C[C@@H]1[C@@H](CO)[C@H](C(=O)NCCOC)[C@H]2N1Cc1nccs1 (mixture of isomers) | inactive
6 | CO[C@H]1CN(C)C(=O)c2cc(NC(C)=O)ccc2OC[C@@H](C)NC[C@@H]1C | inactive
7 | CCC(=O)Nc1ccc2c(c1)OC[C@@H](C)N(Cc1ccccn1)C[C@@H](C)[C@H](OC)CN(C)C2=O | inactive
8 | O=C(C[C@@H]1CC[C@@H]2[C@H](COC[C@@H](O)CN2Cc2ccc(F)cc2)O1)N1CCc2ccccc2C1 | inactive
9 | CC(=O)N[C@H]1CC[C@H](CC(=O)NCc2ccc(Cl)cc2)O[C@H]1CO | inactive
10 | C/C=C/c1cnc2c(c1)C(=O)N([C@@H](C)CO)C[C@H](C)[C@@H](CN(C)C(=O)c1cccnc1)O2 | inactive
11 | Cc1noc(C)c1NC(=O)Nc1cccc2c1O[C@H](CN(C)C(=O)Nc1cccc3ccccc13)[C@@H](C)CN([C@H](C)CO)C2=O | inactive
12 | C[C@H]1CN([C@@H](C)CO)C(=O)c2cccc(NC(=O)Nc3ccccc3)c2O[C@H]1CN(C)C | inactive
